# Reference: the supplement of paper PMC8728848
# The sample as a whole holds a higher share of the strongest signals than the screen did.
# B1: Protein L(A-C2) (Finegoldia magna), Q51912 (protein)
# chain: ADEPIDLEKLEEKRDKENVGNLPKFDNEVKDGSENPMAKYPDFDDEASTRFETENNEFEEKKVVSDNFFDQSEHPFVENKEETPETPETDSEEEVTIKANLIFANGSTQTAEFKGTFEKATSEAYAYADTLKKDNGEYTVDVADKGYTLNIKFAGKEKTPEEPKEEVTIKANLIYADGKTQTAEFKGTFEEATAEAYRYADALKKDNGEYTVDVADKGYTLNIKFAGKEKTPEEPKEEVTIKANLIYADGKTQTAEFKGTFEEATAEAYRYADLLAKENGKYTVDVADKGYTLNIKFAGKEKTPEEPKEEVTIKANLIYADGKTQTAEFKGTFAEATAEAYRYADLLAKENGKYTADLEDGGYTINIRFAGKKVDEKPEEKEQVTIKENIYFEDGTVQTATFKGTFAEATAEAYRYADLLSKEHGKYTADLEDGGYTINIRFAGKEEPEETPEKPEVQDGYASYEEAEAAAKEALKNDDVNKSYTIRQGADGRYYYVLSPVEAEEEKPEAQNGYATYEEAEAAAKKALENDPINKSYSIRQGADGRYYYVLSPVEAE
# What was measured:
# Experiment in all cases: glycan array binding signal (z-score within array); higher = stronger binding
# Conditions in all cases: glycan notation: IUPAC condensed, linker removed
# [1] = biological target: Fuc(a1-2)Gal(b1-3)GalNAc(a1-3)[Fuc(a1-2)]Gal(b1-4)GlcNAc
# Method in brief: (§1)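 Arrays were curated from the Consortium for Functional Glycomics database, 3228 in total, and kept only where the protein sequence was available. Binding is expressed as a within-array Z-score. This score was averaged across arrays of the same protein sequence at different concentrations or buffers and across linkers, and negative values can be read as non-binding.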
# [2] = biological target: Fuc(a1-2)Gal(b1-3)GlcNAc(b1-3)[Gal(b1-4)GlcNAc(b1-6)]Gal(b1-4)Glc
# Method in brief: as §1
# [3] = biological target: Fuc(a1-2)Gal(b1-4)[Fuc(a1-3)]GlcNAc(b1-3)GalNAc
# Method in brief: as §1
# [4] = biological target: Fuc(a1-2)[Gal(a1-3)]Gal(b1-4)GlcNAc(b1-3)GalNAc
# Method in brief: as §1
# [5] = biological target: Fuc(a1-2)[GalNAc(a1-3)]Gal(b1-4)GlcNAc(b1-3)GalNAc
# Method in brief: as §1
# [6] = biological target: Fuc(a1-2)[GalNAc(a1-3)]Gal(b1-4)[Fuc(a1-3)]GlcNAc
# Method in brief: as §1
# [7] = biological target: Fuc(a1-3)[Gal(b1-4)]GlcNAc(b1-2)Man(a1-3)[Fuc(a1-3)[Gal(b1-4)]GlcNAc(b1-2)Man(a1-6)]Man(b1-4)GlcNAc(b1-4)[Fuc(a1-6)]GlcNAc
# Method in brief: as §1
# [8] = biological target: Fuc(a1-3)[Gal(b1-4)]GlcNAc(b1-3)Gal(b1-3)[Fuc(a1-4)]GlcNAc
# Method in brief: as §1
# [9] = biological target: Fuc(a1-3)[Gal3S(b1-4)]GlcNAc
# Method in brief: as §1
# [10] = biological target: Fuc(a1-4)GlcNAc
# Method in brief: as §1
# [11] = biological target: Gal(a1-3)Gal(b1-4)GlcNAc(b1-6)GalNAc
# Method in brief: as §1
# [12] = biological target: Gal(a1-4)Gal(b1-4)GlcNAc(b1-3)Gal(b1-4)Glc
# Method in brief: as §1
# [13] = biological target: Gal(b1-3)GlcNAc(b1-2)Man(a1-3)[Gal(b1-3)GlcNAc(b1-2)Man(a1-6)]Man(b1-4)GlcNAc(b1-4)[Fuc(a1-6)]GlcNAc
# Method in brief: as §1
# [14] = biological target: Gal(b1-3)GlcNAc(b1-2)Man(a1-3)[GlcNAc(b1-4)][Gal(b1-3)GlcNAc(b1-2)Man(a1-6)]Man(b1-4)GlcNAc(b1-4)GlcNAc
# Method in brief: as §1
# [15] = biological target: Gal(b1-3)[Fuc(a1-4)]GlcNAc(b1-6)GalNAc
# Method in brief: as §1
# [16] = biological target: Gal(b1-4)GalNAc(b1-3)[Fuc(a1-2)]Gal(b1-4)GlcNAc
# Method in brief: as §1
# [17] = biological target: Gal(b1-4)GlcNAc
# Method in brief: as §1
# [18] = biological target: Gal(b1-4)GlcNAc(b1-2)[Gal(b1-4)GlcNAc(b1-4)]Man(a1-3)[GlcNAc(b1-4)][Gal(b1-4)GlcNAc(b1-2)[Gal(b1-4)GlcNAc(b1-6)]Man(a1-6)]Man(b1-4)GlcNAc(b1-4)GlcNAc
# Method in brief: as §1
# [19] = biological target: Gal(b1-4)GlcNAc(b1-3)Gal(b1-4)GlcNAc(b1-2)Man(a1-3)[Gal(b1-4)GlcNAc(b1-3)Gal(b1-4)GlcNAc(b1-2)Man(a1-6)]Man(b1-4)GlcNAc(b1-4)[Fuc(a1-6)]GlcNAc
# Method in brief: as §1
# [20] = biological target: Gal(b1-4)GlcNAc(b1-3)Gal(b1-4)GlcNAc(b1-3)Gal(b1-4)GlcNAc(b1-2)Man(a1-3)[Gal(b1-4)GlcNAc(b1-3)Gal(b1-4)GlcNAc(b1-3)Gal(b1-4)GlcNAc(b1-2)Man(a1-6)]Man(b1-4)GlcNAc(b1-4)GlcNAc
# Method in brief: as §1
# [21] = biological target: Gal(b1-4)GlcNAc(b1-3)Gal(b1-4)GlcNAc(b1-6)[Gal(b1-3)]GalNAc
# Method in brief: as §1
# [22] = biological target: Gal6S(b1-4)Glc
# Method in brief: as §1
# [23] = biological target: GalNAc(a1-3)GalNAc
# Method in brief: as §1
# [24] = biological target: GalNAc(b1-3)Gal
# Method in brief: as §1
# [25] = biological target: GalNAc(b1-3)Gal(a1-4)Gal(b1-4)GlcNAc(b1-3)Gal(b1-4)Glc
# Method in brief: as §1
# [26] = biological target: GalNAc6S(b1-4)GlcNAc
# Method in brief: as §1
# [27] = biological target: GlcA(b1-3)Gal
# Method in brief: as §1
# [28] = biological target: GlcNAc(b1-2)Man(a1-3)[GlcNAc(b1-2)Man(a1-6)]Man(b1-4)GlcNAc(b1-4)[Fuc(a1-6)]GlcNAc
# Method in brief: as §1
# [29] = biological target: GlcNAc(b1-2)Man(a1-3)[GlcNAc(b1-4)][GlcNAc(b1-2)Man(a1-6)]Man(b1-4)GlcNAc(b1-4)[Fuc(a1-6)]GlcNAc
# Method in brief: as §1
# [30] = biological target: GlcNAc(b1-3)Gal(b1-4)GlcNAc
# Method in brief: as §1
# [31] = biological target: GlcNAc(b1-3)Gal(b1-4)GlcNAc(b1-3)Gal(b1-4)GlcNAc(b1-2)Man(a1-3)[GlcNAc(b1-3)Gal(b1-4)GlcNAc(b1-3)Gal(b1-4)GlcNAc(b1-2)Man(a1-6)]Man(b1-4)GlcNAc(b1-4)GlcNAc
# Method in brief: as §1
# [32] = biological target: GlcNAc(b1-3)[GlcNAc(b1-6)]Gal(b1-4)GlcNAc
# Method in brief: as §1
# [33] = biological target: Man(a1-3)[Man(a1-6)]Man(a1-6)[Man(a1-2)Man(a1-3)]Man(b1-4)GlcNAc(b1-4)GlcNAc
# Method in brief: as §1
# [34] = biological target: Man(b1-4)GlcNAc
# Method in brief: as §1
# [35] = biological target: Neu5Ac(a2-3)Gal(b1-3)GalNAc
# Method in brief: as §1
# [36] = biological target: Neu5Ac(a2-3)Gal(b1-3)GlcNAc(b1-2)Man
# Method in brief: as §1
# [37] = biological target: Neu5Ac(a2-3)Gal(b1-3)[GlcNAc(b1-6)]GalNAc
# Method in brief: as §1
# [38] = biological target: Neu5Ac(a2-3)Gal(b1-4)Glc
# Method in brief: as §1
# [39] = biological target: Neu5Ac(a2-3)Gal(b1-4)GlcNAc(b1-2)Man(a1-3)[GlcNAc(b1-4)][Neu5Ac(a2-3)Gal(b1-4)GlcNAc(b1-2)Man(a1-6)]Man(b1-4)GlcNAc(b1-4)GlcNAc
# Method in brief: as §1
# [40] = biological target: Neu5Ac(a2-3)Gal(b1-4)GlcNAc(b1-2)Man(a1-3)[Neu5Ac(a2-3)Gal(b1-4)GlcNAc(b1-2)Man(a1-6)]Man(b1-4)GlcNAc(b1-4)[Fuc(a1-6)]GlcNAc
# Method in brief: as §1
# [41] = biological target: Neu5Ac(a2-3)Gal(b1-4)GlcNAc(b1-3)Gal(b1-4)GlcNAc
# Method in brief: as §1
# [42] = biological target: Neu5Ac(a2-3)Gal(b1-4)GlcNAc(b1-3)Gal(b1-4)GlcNAc(b1-3)Gal(b1-4)GlcNAc(b1-2)Man(a1-3)[Neu5Ac(a2-3)Gal(b1-4)GlcNAc(b1-3)Gal(b1-4)GlcNAc(b1-3)Gal(b1-4)GlcNAc(b1-2)Man(a1-6)]GalNAc
# Method in brief: as §1
# [43] = biological target: Neu5Ac(a2-6)Gal(b1-4)GlcNAc(b1-2)Man
# Method in brief: as §1
# [44] = biological target: Neu5Ac(a2-6)Gal(b1-4)GlcNAc(b1-2)Man(a1-3)[Neu5Ac(a2-6)Gal(b1-4)GlcNAc(b1-2)Man(a1-6)]Man(b1-4)GlcNAc(b1-4)GlcNAc
# Method in brief: as §1
# [45] = biological target: Neu5Ac(a2-6)Gal(b1-4)GlcNAc(b1-2)Man(a1-6)Man(b1-4)GlcNAc(b1-4)GlcNAc
# Method in brief: as §1
# [46] = biological target: Neu5Ac(a2-6)Gal(b1-4)GlcNAc(b1-2)Man(a1-6)[Man(a1-3)]Man(b1-4)GlcNAc(b1-4)GlcNAc
# Method in brief: as §1
# [47] = biological target: Neu5Ac(a2-6)Gal(b1-4)GlcNAc(b1-3)Gal(b1-4)GlcNAc(b1-3)[Neu5Ac(a2-6)Gal(b1-4)GlcNAc(b1-3)Gal(b1-4)GlcNAc(b1-6)]GalNAc
# Method in brief: as §1
# [48] = biological target: Neu5Ac(a2-6)Gal(b1-4)GlcNAc(b1-3)Gal(b1-4)GlcNAc(b1-6)[Gal(b1-3)]GalNAc
# Method in brief: as §1
# [49] = biological target: Neu5Ac(a2-6)Gal(b1-4)GlcNAc6S
# Method in brief: as §1
# [50] = biological target: Neu5Gc(a2-3)Gal(b1-4)GlcNAc(b1-3)Gal(b1-4)GlcNAc(b1-2)Man(a1-3)[Neu5Gc(a2-3)Gal(b1-4)GlcNAc(b1-3)Gal(b1-4)GlcNAc(b1-2)Man(a1-6)]Man(b1-4)GlcNAc(b1-4)GlcNAc
# Method in brief: as §1
binder,measurement,setting,value
B1,glycan array binding signal (z-score),[1],-0.969
same,glycan array binding signal (z-score),[2],-0.355
same,glycan array binding signal (z-score),[3],2.89
same,glycan array binding signal (z-score),[4],6.17
same,glycan array binding signal (z-score),[5],-0.485
same,glycan array binding signal (z-score),[6],3.52
same,glycan array binding signal (z-score),[7],1.71
same,glycan array binding signal (z-score),[8],0.052
same,glycan array binding signal (z-score),[9],-0.101
same,glycan array binding signal (z-score),[10],-0.933
same,glycan array binding signal (z-score),[11],-0.284
same,glycan array binding signal (z-score),[12],-0.164
same,glycan array binding signal (z-score),[13],0.716
same,glycan array binding signal (z-score),[14],0.568
same,glycan array binding signal (z-score),[15],3.16
same,glycan array binding signal (z-score),[16],-0.365
same,glycan array binding signal (z-score),[17],-0.975
same,glycan array binding signal (z-score),[18],-0.468
same,glycan array binding signal (z-score),[19],0.357
same,glycan array binding signal (z-score),[20],3.21
same,glycan array binding signal (z-score),[21],3.67
same,glycan array binding signal (z-score),[22],-0.354
same,glycan array binding signal (z-score),[23],-0.445
same,glycan array binding signal (z-score),[24],-0.354
same,glycan array binding signal (z-score),[25],0.127
same,glycan array binding signal (z-score),[26],-0.775
same,glycan array binding signal (z-score),[27],-0.562
same,glycan array binding signal (z-score),[28],2.85
same,glycan array binding signal (z-score),[29],-0.153
same,glycan array binding signal (z-score),[30],-0.623
same,glycan array binding signal (z-score),[31],1.91
same,glycan array binding signal (z-score),[32],-0.856
same,glycan array binding signal (z-score),[33],4.98
same,glycan array binding signal (z-score),[34],0.002
same,glycan array binding signal (z-score),[35],0.418
same,glycan array binding signal (z-score),[36],3.79
same,glycan array binding signal (z-score),[37],-0.278
same,glycan array binding signal (z-score),[38],0.38
same,glycan array binding signal (z-score),[39],-0.228
same,glycan array binding signal (z-score),[40],2.19
same,glycan array binding signal (z-score),[41],-1.1
same,glycan array binding signal (z-score),[42],3.85
same,glycan array binding signal (z-score),[43],0.253
same,glycan array binding signal (z-score),[44],-0.037
same,glycan array binding signal (z-score),[45],-0.51
same,glycan array binding signal (z-score),[46],0.298
same,glycan array binding signal (z-score),[47],3.89
same,glycan array binding signal (z-score),[48],0.761
same,glycan array binding signal (z-score),[49],-0.725
same,glycan array binding signal (z-score),[50],0.473
